PubChem BioAssay (Tox21)
A number with no mark means an inactive call. Records with an inconclusive call do not appear. A call without a number means that no potency is given here. Calls of active or inactive are those of the source. Calls follow the shape of the full dose curve.

Columns and labels:
[1] = molecular target: Acetylcholinesterase (Homo sapiens) (UniProt P22303); assay: Acetylcholinesterase (AChE) small molecule antagonists: colormetric cell-based qHTS assay (AID 1347395); conditions: SH-SY5Y cells AChE activity, colorimetric (Ellman); series mostly up to 115 µM; also: nearly all actives have a fitted effect of over 30% in size; also: potency is read from the fitted curve at half-maximal effect
Outline: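 Neuroblastoma line SH-SY5Y supplied the enzyme; cells were preincubated with compound for 30 min at 37 C and 5% CO2. Acetylthiocholine with DTNB was then added for 90 min at 37 C, and thiocholine was measured by colour.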

[2] = molecular target: Acetylcholinesterase (Homo sapiens) (UniProt P22303); assay: Acetylcholinesterase (AChE) small molecule antagonists: fluorescence cell-based qHTS assay (AID 1347398); conditions: SH-SY5Y cells; Potency: AChE activity; outcome: AChE activity; series mostly up to 115 µM; also: nearly all actives have a fitted effect of over 50% in size; also: potency is read from the fitted curve at half-maximal effect
Outline: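 Thiocholine generated from acetylthiocholine by SH-SY5Y cell AChE is detected with Thiolite Green (Ex/Em 490/520 nm) after 40 min at room temperature, following 30 min compound pretreatment at 37 C.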

[3] = molecular target: Acetylcholinesterase (Homo sapiens) (UniProt P22303); assay: Acetylcholinesterase (AChE) small molecule antagonists: enzyme-based qHTS assay with human liver microsomes (AID 1347399); conditions: Potency: qHTS inhibition; outcome: qHTS inhibition; series mostly up to 115 µM; also: nearly all actives have a fitted effect of over 60% in size
Outline: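 Recombinant human AChE (50 mU/mL in the enzyme mix) and human liver microsomes (0.25 mg/mL final) were preincubated with compound and NADPH (0.25 mg/mL final) for 30 min at 37 C. Acetylthiocholine/DTNB was then added; thiocholine was read colorimetrically after 10 min at room temperature.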

Sequence of Acetylcholinesterase (Homo sapiens) (P22303 whole entry, looked up): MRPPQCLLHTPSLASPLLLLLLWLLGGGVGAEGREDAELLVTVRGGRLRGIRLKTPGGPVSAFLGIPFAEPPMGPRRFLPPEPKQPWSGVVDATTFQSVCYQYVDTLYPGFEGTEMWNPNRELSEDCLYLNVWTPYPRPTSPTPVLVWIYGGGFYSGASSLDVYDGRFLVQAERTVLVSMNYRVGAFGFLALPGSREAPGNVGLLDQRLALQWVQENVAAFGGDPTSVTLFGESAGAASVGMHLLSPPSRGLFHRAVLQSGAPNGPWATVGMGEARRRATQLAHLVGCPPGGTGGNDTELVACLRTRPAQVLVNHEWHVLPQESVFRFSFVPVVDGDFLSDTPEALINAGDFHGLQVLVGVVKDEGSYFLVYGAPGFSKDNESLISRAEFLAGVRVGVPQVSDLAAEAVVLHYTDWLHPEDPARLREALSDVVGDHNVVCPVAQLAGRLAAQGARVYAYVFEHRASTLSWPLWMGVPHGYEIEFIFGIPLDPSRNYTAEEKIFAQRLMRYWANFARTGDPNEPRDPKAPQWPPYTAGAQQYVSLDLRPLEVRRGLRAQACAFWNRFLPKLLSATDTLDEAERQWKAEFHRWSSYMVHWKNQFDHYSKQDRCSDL

Nc1ccc2ccccc2c1S(=O)(=O)O was tested, and the Potency [1] was “inactive”, the Potency [2] was “inactive” and the Potency [3] was “inactive”.

For CC(C)CCOC(=O)CC(C)C, the Potency [1] was “inactive”, the Potency [2] was “inactive” and the Potency [3] was “inactive”.

For O=S(=O)(c1ccc(OCc2ccccc2)cc1)c1ccccc1O, the Potency [1] was “inactive”, the Potency [2] was “inactive” and the Potency [3] was “inactive”.

Cn1c(=O)cc(Oc2ccc(F)cc2F)c2cnc(NCC(C)(C)O)nc21 was tested, and the Potency [1] was 28.3 µM (active), the Potency [2] was 28.3 µM (active) and the Potency [3] was “inactive”.

CCOC(=O)c1ccccc1C(=C1C=C(Br)C(=O)C(Br)=C1)c1cc(Br)c(O)c(Br)c1 was tested, and the Potency [1] was “inactive”, the Potency [2] was “inactive” and the Potency [3] was “inactive”.

In the case of O=C(Nc1ccc(S(=O)(=O)N2CCOCC2)cc1)c1cc(Cl)ccc1NS(=O)(=O)c1ccc(Cl)s1, the Potency [1] was “inactive”, the Potency [2] was “inactive” and the Potency [3] was “inactive”.

For Cc1cc2c(cc1CC(=O)c1sccc1S(=O)(=O)Nc1onc(C)c1Cl)OCO2, the Potency [1] was “inactive”, the Potency [2] was “inactive” and the Potency [3] was “inactive”.

In the case of CC(C)[N+](C)(C)CC(O)COc1cccc2ccccc12 (stereo not given), the Potency [1] was “inactive”, the Potency [2] was “inactive” and the Potency [3] was “inactive”.

With Cc1c(C)n(Cc2ccccc2)c2ccc(C(=O)OCCN(C)C)cc12 the Potency [1] was “inactive”, the Potency [2] was 13.8 µM (active) and the Potency [3] was “inactive”.

With O=Cc1ccc(F)cc1 the Potency [1] was “inactive”, the Potency [2] was “inactive” and the Potency [3] was “inactive”.

In the case of COc1cc(C(C)C)c2c(c1)S(=O)(=O)N(COc1cc(=O)n3cccc(OCCN4CCCCC4)c3n1)C2=O, the Potency [1] was 19 µM (active), the Potency [2] was 6.74 µM (active) and the activity change, negative = inhibition [3] was -1.08% [at 23.6 µM].

C=CC[N+]1([C@H]2C[C@H]3[C@@H]4CC[C@H]5C[C@H](OC(C)=O)[C@@H](N6CCCCC6)C[C@]5(C)[C@H]4CC[C@]3(C)[C@H]2OC(=O)CC)CCCCC1 was tested, and the Potency [1] was 27.5 µM (active), the Potency [2] was 13.8 µM (active) and the Potency [3] was “inactive”.

In the case of CC(=O)Nc1ccc(OCCOCCOc2ccc(NC(C)=O)cc2)cc1, the Potency [1] was “inactive”, the Potency [2] was “inactive” and the Potency [3] was “inactive”.

With CN=C(NC#N)NCCSCc1csc(N=C(N)N)n1 the Potency [1] was “inactive”, the Potency [2] was “inactive” and the Potency [3] was “inactive”.

For CCc1cc(SCc2sc(-c3ccc(C(F)(F)F)cc3)nc2CN2CCN(c3ccc(OC)cc3)CC2)ccc1OCC(=O)O, the Potency [1] was “inactive”, the Potency [2] was “inactive” and the Potency [3] was “inactive”.

With Cc1nc2n(c(=O)c1CCN1CCC(C(=O)c3ccc(F)cc3)CC1)CCS2 the Potency [1] was 13.8 µM (active), the Potency [2] was 9.77 µM (active) and the Potency [3] was “inactive”.

With O=CCCc1ccccc1 the Potency [1] was “inactive”, the Potency [2] was “inactive” and the Potency [3] was “inactive”.

CCCCC(CC)COC(=O)c1ccccc1O (stereo not given) was tested, and the Potency [1] was “inactive”, the Potency [2] was “inactive” and the Potency [3] was “inactive”.

For C=CC(C)(O)CCCC(C)CCCC(C)CCCC(C)C (stereo not given), the Potency [1] was “inactive”, the Potency [2] was “inactive” and the Potency [3] was “inactive”.

For O=S(=O)(O)c1ccc2c(N=Nc3ccc(S(=O)(=O)O)c4ccccc34)c(O)c(S(=O)(=O)O)cc2c1, the activity, negative = inhibition [1] was -0.661% [at 10.5 µM], the activity change, negative = inhibition [2] was 5.15% [at 10.5 µM] and the activity change, negative = inhibition [3] was 1.78% [at 10.5 µM].
